# From the supplement of paper PMC6411743
# ± gives the standard deviation of the averaged measurements. Of roughly 5,400 targets only a part is listed; those with the largest changes were picked by preference.
# Compound: Nc1nc2c(ncn2[C@@H]2O[C@H](COP(=O)(O)OP(=O)(O)OP(=O)(O)O)[C@@H](O)[C@H]2O)c(=O)[nH]1 [guanosine triphosphate]
# Test: NP40-soluble protein abundance relative to vehicle (solubility fold change) (ratio); higher = more soluble protein in presence of GTP
# How it was run: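 Across three independent experiments, values are fold changes against the detergent-processed vehicle for each replicate, based on vsn-normalised intensities. The samples were Jurkat crude lysate treated with eight concentrations (0.1 to 10 mM) for 10 min at room temperature and then 3 min at 37 °C. Lysate was solubilised with 0.8% NP40 and benzonase, ultracentrifuged, and the supernatant analysed by TMT-labelled LC-MS/MS.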
# UniProt P23528, sequence (P23528 whole entry, one chain of several): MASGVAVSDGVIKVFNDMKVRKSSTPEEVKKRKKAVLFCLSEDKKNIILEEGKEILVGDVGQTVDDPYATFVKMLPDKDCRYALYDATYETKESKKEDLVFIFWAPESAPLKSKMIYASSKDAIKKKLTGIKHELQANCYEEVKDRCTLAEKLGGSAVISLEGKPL
# UniProt Q9UGP4, sequence (Q9UGP4 whole entry, one chain of several): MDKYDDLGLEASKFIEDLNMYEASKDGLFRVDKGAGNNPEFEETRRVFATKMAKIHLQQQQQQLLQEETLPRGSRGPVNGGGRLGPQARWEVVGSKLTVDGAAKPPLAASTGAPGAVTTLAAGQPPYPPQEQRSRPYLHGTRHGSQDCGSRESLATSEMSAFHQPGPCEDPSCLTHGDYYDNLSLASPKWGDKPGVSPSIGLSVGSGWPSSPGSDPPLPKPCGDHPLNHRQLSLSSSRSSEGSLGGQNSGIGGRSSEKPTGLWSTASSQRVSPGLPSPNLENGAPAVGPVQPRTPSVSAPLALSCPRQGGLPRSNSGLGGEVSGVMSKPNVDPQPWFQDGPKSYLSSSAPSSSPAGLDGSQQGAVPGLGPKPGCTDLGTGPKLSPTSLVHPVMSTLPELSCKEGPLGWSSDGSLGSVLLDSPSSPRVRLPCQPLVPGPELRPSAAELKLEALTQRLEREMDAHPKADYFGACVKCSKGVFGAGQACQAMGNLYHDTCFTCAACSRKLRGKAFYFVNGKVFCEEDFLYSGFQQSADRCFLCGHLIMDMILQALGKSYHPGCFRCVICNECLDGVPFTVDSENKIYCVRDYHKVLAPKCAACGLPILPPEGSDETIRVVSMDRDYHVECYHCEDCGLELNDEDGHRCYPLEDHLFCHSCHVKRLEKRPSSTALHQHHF
# UniProt Q96FV9, sequence (Q96FV9 whole entry, one chain of several): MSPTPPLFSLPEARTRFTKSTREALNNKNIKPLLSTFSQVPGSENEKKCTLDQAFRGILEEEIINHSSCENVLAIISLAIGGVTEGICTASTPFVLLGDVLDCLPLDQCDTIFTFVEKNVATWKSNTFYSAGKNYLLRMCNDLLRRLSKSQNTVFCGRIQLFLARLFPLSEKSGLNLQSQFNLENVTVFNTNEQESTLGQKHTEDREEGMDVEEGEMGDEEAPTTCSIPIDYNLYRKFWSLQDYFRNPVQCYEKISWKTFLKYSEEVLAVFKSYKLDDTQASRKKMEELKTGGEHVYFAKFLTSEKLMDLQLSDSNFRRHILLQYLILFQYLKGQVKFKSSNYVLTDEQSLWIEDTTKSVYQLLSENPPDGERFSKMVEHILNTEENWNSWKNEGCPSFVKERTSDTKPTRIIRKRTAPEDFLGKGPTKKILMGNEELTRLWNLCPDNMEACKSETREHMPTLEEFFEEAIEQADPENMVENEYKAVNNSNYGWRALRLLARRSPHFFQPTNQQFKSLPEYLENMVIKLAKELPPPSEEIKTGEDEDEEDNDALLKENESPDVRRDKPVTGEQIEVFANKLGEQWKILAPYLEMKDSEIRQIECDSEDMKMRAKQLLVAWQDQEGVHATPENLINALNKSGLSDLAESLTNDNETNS
# UniProt Q99590, sequence (Q99590 whole entry, one chain of several): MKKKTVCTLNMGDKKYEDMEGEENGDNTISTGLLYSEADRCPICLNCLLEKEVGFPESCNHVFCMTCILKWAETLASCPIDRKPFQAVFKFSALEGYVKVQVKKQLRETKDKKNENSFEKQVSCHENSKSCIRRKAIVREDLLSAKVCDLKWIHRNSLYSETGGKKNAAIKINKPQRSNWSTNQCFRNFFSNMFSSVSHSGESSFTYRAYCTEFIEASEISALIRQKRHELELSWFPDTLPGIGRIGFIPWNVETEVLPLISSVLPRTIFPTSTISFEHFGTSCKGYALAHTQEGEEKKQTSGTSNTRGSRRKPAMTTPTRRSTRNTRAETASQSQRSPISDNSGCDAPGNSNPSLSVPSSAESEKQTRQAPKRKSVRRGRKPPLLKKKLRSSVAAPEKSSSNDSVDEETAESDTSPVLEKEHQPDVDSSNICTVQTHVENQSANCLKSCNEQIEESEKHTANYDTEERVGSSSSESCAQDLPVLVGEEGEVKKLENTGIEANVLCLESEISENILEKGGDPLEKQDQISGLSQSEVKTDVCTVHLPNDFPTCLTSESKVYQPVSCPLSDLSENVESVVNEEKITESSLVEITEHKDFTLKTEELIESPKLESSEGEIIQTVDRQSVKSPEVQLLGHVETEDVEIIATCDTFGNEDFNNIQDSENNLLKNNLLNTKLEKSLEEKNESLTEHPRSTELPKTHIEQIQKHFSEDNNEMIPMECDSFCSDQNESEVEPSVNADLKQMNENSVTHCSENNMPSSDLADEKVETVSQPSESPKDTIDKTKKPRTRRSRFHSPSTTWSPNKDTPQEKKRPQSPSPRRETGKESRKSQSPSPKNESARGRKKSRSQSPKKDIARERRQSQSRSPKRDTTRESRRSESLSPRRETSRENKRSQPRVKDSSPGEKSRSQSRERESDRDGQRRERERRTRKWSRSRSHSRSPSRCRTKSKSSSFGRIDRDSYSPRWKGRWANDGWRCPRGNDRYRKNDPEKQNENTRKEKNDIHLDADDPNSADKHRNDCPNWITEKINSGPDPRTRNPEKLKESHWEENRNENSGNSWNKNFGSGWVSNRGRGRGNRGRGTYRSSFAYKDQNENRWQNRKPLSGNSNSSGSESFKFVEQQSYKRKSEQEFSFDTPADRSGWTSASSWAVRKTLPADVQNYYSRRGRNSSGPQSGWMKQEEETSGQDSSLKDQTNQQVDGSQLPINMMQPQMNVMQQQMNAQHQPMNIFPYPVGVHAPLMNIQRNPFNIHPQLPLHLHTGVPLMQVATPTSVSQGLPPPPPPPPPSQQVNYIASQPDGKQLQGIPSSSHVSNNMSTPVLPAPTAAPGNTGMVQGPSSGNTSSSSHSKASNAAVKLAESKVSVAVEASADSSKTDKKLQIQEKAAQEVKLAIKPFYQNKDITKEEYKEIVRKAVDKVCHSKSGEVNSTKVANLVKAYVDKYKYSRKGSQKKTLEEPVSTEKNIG
# UniProt B0I1T2, sequence (B0I1T2 whole entry): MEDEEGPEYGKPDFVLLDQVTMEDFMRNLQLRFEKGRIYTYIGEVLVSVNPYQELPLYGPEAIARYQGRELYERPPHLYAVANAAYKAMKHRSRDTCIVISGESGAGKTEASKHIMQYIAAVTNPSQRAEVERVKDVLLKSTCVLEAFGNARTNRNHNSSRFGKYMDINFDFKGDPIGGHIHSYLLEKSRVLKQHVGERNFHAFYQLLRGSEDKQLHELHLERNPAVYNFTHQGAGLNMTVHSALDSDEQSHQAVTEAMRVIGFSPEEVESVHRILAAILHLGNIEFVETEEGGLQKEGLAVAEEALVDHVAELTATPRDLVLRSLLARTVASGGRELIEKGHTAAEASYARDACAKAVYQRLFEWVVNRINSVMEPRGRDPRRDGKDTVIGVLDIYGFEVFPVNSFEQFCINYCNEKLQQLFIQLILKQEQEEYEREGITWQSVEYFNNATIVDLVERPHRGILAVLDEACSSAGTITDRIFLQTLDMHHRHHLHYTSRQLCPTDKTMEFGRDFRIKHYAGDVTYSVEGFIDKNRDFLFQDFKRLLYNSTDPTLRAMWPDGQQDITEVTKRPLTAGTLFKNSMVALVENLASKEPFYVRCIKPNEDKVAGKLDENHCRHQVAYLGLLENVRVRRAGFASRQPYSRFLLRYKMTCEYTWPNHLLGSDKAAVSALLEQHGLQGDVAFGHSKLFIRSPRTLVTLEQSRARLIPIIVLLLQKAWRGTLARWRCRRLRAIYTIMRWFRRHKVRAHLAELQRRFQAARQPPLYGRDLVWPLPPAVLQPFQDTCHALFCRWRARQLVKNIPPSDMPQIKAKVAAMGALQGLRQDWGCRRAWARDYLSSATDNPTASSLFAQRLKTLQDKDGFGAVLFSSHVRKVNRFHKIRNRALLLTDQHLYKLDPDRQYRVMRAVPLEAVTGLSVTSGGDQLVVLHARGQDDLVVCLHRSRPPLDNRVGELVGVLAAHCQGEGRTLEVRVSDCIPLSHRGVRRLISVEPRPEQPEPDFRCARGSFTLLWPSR
# UniProt Q9Y3B2, sequence (Q9Y3B2 whole entry, one chain of several): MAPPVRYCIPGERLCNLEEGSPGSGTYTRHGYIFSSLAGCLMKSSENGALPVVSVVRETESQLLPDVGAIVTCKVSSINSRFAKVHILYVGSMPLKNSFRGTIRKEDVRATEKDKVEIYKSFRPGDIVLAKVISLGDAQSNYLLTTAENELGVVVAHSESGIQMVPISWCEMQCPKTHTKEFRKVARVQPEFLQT
Target,NP40-soluble protein abundance (concentration: 0.1mM),NP40-soluble protein abundance (concentration: 0.5mM),NP40-soluble protein abundance (concentration: 1mM),NP40-soluble protein abundance (concentration: 2mM),NP40-soluble protein abundance (concentration: 4mM),NP40-soluble protein abundance (concentration: 6mM),NP40-soluble protein abundance (concentration: 8mM),NP40-soluble protein abundance (concentration: 10mM)
B1AMU7|Q9Y3B2 (UniProt Q9Y3B2),1.02 ± 0.037,1.07 ± 0.04,1.01 ± 0.056,1.1 ± 0.11,1.18 ± 0.11,1.22 ± 0.12,1.17 ± 0.062,1.18 ± 0.068
C9JRJ5|Q9UGP4 (UniProt Q9UGP4),1.01 ± 0.054,1 ± 0.021,1 ± 0.043,0.955 ± 0.025,0.963 ± 0.031,0.962 ± 0.021,1.01 ± 0.038,0.965 ± 0.034
MYO1G (UniProt B0I1T2),1.12 ± 0.027,1.47 ± 0.26,1.95 ± 0.34,2.5 ± 0.51,2.75 ± 0.45,2.67 ± 0.49,2.58 ± 0.3,2.35 ± 0.31
A0A087WWS1|Q96FV9 (UniProt Q96FV9),1.1 ± 0.016,1.24 ± 0.086,1.41 ± 0.19,1.76 ± 0.41,2.08 ± 0.62,2.26 ± 0.76,2.37 ± 0.83,2.4 ± 0.91
F8VXG7|Q99590|Q99590-2 (UniProt Q99590),1.02 ± 0.064,1.13 ± 0.03,1.22 ± 0.025,1.26 ± 0.058,1.3 ± 0.042,1.31 ± 0.031,1.4 ± 0.1,1.42 ± 0.12
A0A0R4J2F3|Q9Y2S0|Q9Y2S0-2 (UniProt Q9Y2S0),1.01 ± 0.075,0.925 ± 0.056,1.11 ± 0.2,1.16 ± 0.14,1.2 ± 0.17,1.17 ± 0.12,1.15 ± 0.21,1.24 ± 0.28
E9PP50|P23528 (UniProt P23528),0.893 ± 0.054,0.906 ± 0.066,0.894 ± 0.066,0.823 ± 0.076,0.819 ± 0.068,0.839 ± 0.078,0.84 ± 0.066,0.821 ± 0.081
